USP8 block: human USP8 deubiquitinase inhibition; 4.2% of 47,000 active; P40818; inhibition, % at 20 µM; purified USP8, Ub-rhodamine cleavage fluorescence, 30 min
UCHL1 inh: blocks human UCHL1 ubiquitin-rhodamine cleavage; P09936; purified UCHL1, Ub-rhodamine cleavage fluorescence; inhibition, % at 20 µM; 0.2% of 47,000 active; AID 1645859
OTUD3 block: blocks human OTUD3 ubiquitin-rhodamine cleavage; inhibition, % at 25 µM; 0.7% of 47,000 active; purified OTUD3, Ub-rhodamine fluorescence, 2 h; AID 1645858; Q5T2D3
USP7 inh: blocks human USP7 ubiquitin-rhodamine cleavage | Q93009 | purified USP7, Ub-rhodamine cleavage fluorescence | inhibition, % at 20 µM | 0.3% of 47,000 active | AID 1645854
USP10 inh: human USP10 deubiquitinase inhibition | 1.1% of 47,000 active | AID 1645856 | inhibition, % at 20 µM | purified USP10, Ub-rhodamine fluorescence, 60 min
USP17 block: human USP17-like deubiquitinase inhibition | A8MUK1 | purified USP17, Ub-rhodamine cleavage fluorescence, 3 h | inhibition, % at 50 µM | 6.5% of 47,000 active | AID 1645855
* hit, by the source's call; · = not tested or not shown. The list is not random: actives were taken first. Their share in the collection is about 9.2%. Rule as the data show it: active = inhibition above about 30%; inactive = the rest.

SMILES | USP8 block | UCHL1 inh | OTUD3 block | USP7 inh | USP10 inh | USP17 block
Cc1cccc(-c2nc(C(N)=O)c3[nH]c(=O)n(-c4ccccc4)c3n2)c1 | 75* | -7 | -23 | 0 | -3 | 8
Cc1ccc(S(=O)(=O)N2CC[C@@H]3CN(C(=O)c4ccccc4)[C@@H]3C2)cc1 | 22 | 1 | 21 | 4 | 3 | 11
Cc1noc(C)c1CNC(=O)c1ccc2c(c1)OCO2 | -2 | 0 | 6 | 2 | -3 | 12
CC(C)C1Cc2c(sc3nc(SCC(=O)Nc4cccc5ccccc45)nc(N)c23)CO1 (configuration not stated) | -4 | 2 | 1 | 2 | 0 | 52*
COc1cc(S(=O)(=O)N2CCC(c3nc4c(nnn4Cc4ccc(F)cc4)c(=O)[nH]3)CC2)ccc1-n1cnnn1 | 8 | 3 | -11 | 4 | 21 | 32*
O=C(O)c1ccccc1C(=O)N1CCC(c2nc(-c3cccnc3)no2)CC1 | 8 | 0 | 1 | 3 | -1 | 7
Cc1cccn2cc(C(=O)NCc3ccc4c(c3)OCO4)nc12 | -8 | -1 | -1 | 3 | -2 | -3
O=C1NC2(CCN(S(=O)(=O)c3ccc(F)c(F)c3)CC2)Nc2ccccc21 | -1 | -5 | -6 | 0 | 1 | -8
CC(C)NC(=O)N1CC(=O)N2CC[C@@H](CC(=O)N3CCOCC3)[C@@H](CCCOc3ccccc3C1)C2 | 5 | 4 | 6 | -2 | 0 | 75*
Cc1ccc2nc(NC(=O)c3ccccc3Cl)[nH]c(=O)c2c1 | -1 | 1 | -1 | 3 | 6 | 46*
CCOC(=O)c1ccc(NC(=O)Cn2c(=O)n(-c3ccc(CC(=O)NCc4ccco4)cc3)c(=O)c3ccccc32)cc1 | 58* | 0 | 15 | 9 | 33* | 21
COc1cccc(NC(=O)c2nc3c(s2)CCCN3c2ncccn2)c1 | -6 | -2 | -2 | -2 | -3 | -59
O=C(Nc1ccccc1)c1ccnc(Nc2ccc(F)cc2)c1 | 40* | 0 | 2 | -6 | 1 | 30*
COc1ccccc1CNc1ncc(-c2onc(C)c2C)c(-c2ccco2)n1 | 24 | 11 | 10 | 15 | 4 | 15
Nc1nc2ccc(OCC(=O)O)cc2s1 | 10 | 1 | 8 | 8 | 0 | -20
O=C(O)c1ccc(OC(=O)C(c2ccccc2)c2ccccc2)cc1 | 0 | 3 | 4 | -9 | 13 | 19
COc1ccc(-c2c[nH]n3c(=O)c(CCO)c(C)nc23)cc1OC | 1 | 0 | -2 | 4 | 3 | -6
COc1ccccc1NS(=O)(=O)c1cc(C(=O)NCc2ccncc2)ccc1C | 8 | 6 | 5 | 5 | 1 | -4
COc1ccc(C2C3=C(Nc4ncnn42)c2ccccc2C3=O)cc1 (configuration not stated) | -4 | -1 | 6 | 2 | -4 | 13
Cc1ccccc1OCCCn1c(CN(C)C(=O)c2ccco2)nc2ccccc21 | -4 | 3 | -10 | -15 | -1 | 30*
CCC(C)Nc1nc(NC)nc(-n2cnc(SCc3ccc(Cl)cc3)n2)n1 (configuration not stated) | 7 | 7 | 12 | 7 | 10 | 18
Cc1cccc(C(=O)Nc2nc3c(s2)CCc2ccccc2-3)c1 | 21 | 6 | -1 | 9 | 6 | 4
O=C(CSc1ccc2nnc(CCNS(=O)(=O)c3ccccc3)n2n1)Nc1ccc(Br)cc1 | 2 | 3 | 0 | -5 | 0 | 32*
COc1ccc(NC(=O)C2CCCN(S(=O)(=O)N3CCC(C)CC3)C2)c(OC)c1 (configuration not stated) | 44* | -3 | -4 | -5 | -3 | 3
COC1C(O)=C2C(=O)O/C(C)=C/C=C/C=C/C=C/CC(c3ccccc3)NC(=O)/C=C/C=C/C=C\C=C\C2(C)C1O (configuration not stated) | -47 | 19 | 33* | 2 | 0 | 43*
COc1cc(NC(=O)c2ccc(Cl)cc2)c(C(=O)O)cc1OC | 10 | 3 | 0 | 6 | 4 | -10
COc1ccc(C(=O)Nc2ccccc2C(=O)NC(Cc2ccc(O)cc2)C(=O)NNC(=O)Cc2ccc(OC)c(OC)c2)cc1 (configuration not stated) | 8 | 3 | -2 | 5 | 67* | 31*
CCCCNc1nc2c(-c3ccccc3)nnn2c2ccccc12 | 2 | -1 | 2 | 4 | 1 | 68*
COc1ccc(Cl)cc1NC(=O)COC(=O)C(Cc1c[nH]c2ccccc12)NC(=O)c1ccccc1Cl (configuration not stated) | 19 | 6 | 14 | 2 | 8 | 20

Source: PubChem (Buhrlage Lab, Dana-Farber Cancer Institute and Novartis Institutes for BioMedical Research (Cambridge, Mass))
